According to PubChem BioAssay (NCI):
This is part of a sample that, as a whole, favours compounds with a hit. Of some 79,000 tested, about 15% had one in any assay. A number with no mark means an inactive call. Active and inactive are the calls of the source. Rule as the data show it: active = growth inhibition above about 70%; inactive = the rest.

Assay: NCI Yeast Anticancer Drug Screen. Data for the mlh1 rad18 strain (AID 175)
Details: S. cerevisiae mlh1 rad18 strain growth inhibition; at 50.0 µM; stronger effect = higher value
Outline: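 Genetically defined yeast (DNA repair-deficient) exposed to compounds; growth inhibition determined relative to vehicle.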

Row | SMILES | growth inhibition
1 | O=[N+]([O-])c1cccc(/C=C/C=C/c2ccc(Cl)c(Cl)c2)c1 | 4.1%
2 | COC1/C=C\OC2(C)Oc3c(C)c(O)c4c(O)c(c5[nH]cnc5c4c3C2=O)NC(=O)/C(C)=C\C=C\C(C)C(O)C(C)C(O)C(C)C(OC(C)=O)C1C (stereo not given) | 21.4%
3 | COc1cc(/C=C/C=C2\CC(C)C/C(=C\C=C\c3ccc(O)c(OC)c3)C2=O)ccc1O (stereo not given) | 8.2%
4 | Cc1cccc(C)c1NC(=O)CCC(=O)NC(N)=NC#N | -23.1%
5 | CCCc1nc2ccccc2c(=O)n1/N=C/c1ccc(Cl)cc1 | 7.95%
6 | C=CCN(CC=C)C(=O)C(=C)C | -4.1%
7 | O=C(Cc1nc(-c2ccccc2)cc(=O)n1-c1ccccc1Cl)c1ccncc1 | 20.4%
8 | COc1ccc(/C=N/NC(=O)CCCCCCCCC(=O)N/N=C/c2ccc(OC)c(OC)c2)cc1OC | -12.5%
9 | CCC(CC)=C(c1ccc(C)cc1)c1ccc(C)cc1 | -12.4%
10 | CN(C)/C=C/c1ccnc2c1C(=O)c1ccccc1C2=O | 92.7% (active)
11 | CCN1C(=O)c2ccccc2C1=O | 24.1%
12 | CN(C(=O)c1ccccc1)C1CCCC(=O)CC1 (stereo not given) | -65%
13 | COc1ccc(C(CCOS(=O)(=O)c2ccc(Br)cc2)(c2ccc(OC)cc2)c2ccc(OC)cc2)cc1 | 15.6%
14 | O=C(O)c1cc(C(=O)Nc2cccc3ccccc23)c(C(=O)O)cc1C(=O)Nc1cccc2ccccc12 | 22.8%
15 | C(=NCCSSCCN=Cc1ccccc1)c1ccccc1 | 21.6%
16 | COC1=C(C(C2=C(OC)CC(C)(C)CC2=O)c2ccc3c(c2)OCO3)C(=O)CC(C)(C)C1 | 11.9%
17 | Nc1nc2ccccc2[nH]1 | 6.95%
18 | O=C(c1cccc(C(F)(F)F)c1)c1ccccc1Cc1ccccc1 | 42%
19 | Cc1ccc(-c2cc(=O)c3cc(C)c(C)c(C(=O)O)c3o2)cc1C | 20.7%
20 | Cc1[nH]n(-c2ccccc2)c(=S)c1C(=O)c1ccccc1 | 0.45%

Row | SMILES | growth inhibition
21 | O=C(O)c1ccccc1C(=O)Cc1ccccc1 | -9.6%
22 | COc1ccc2c3c(ccc2c1)C1CC(=O)CC1CC3 (stereo not given) | 14.7%
23 | NS(=O)(=O)c1ccc(NC(=O)CCl)cc1 | -15.9%
24 | Cc1nc(Nc2ccccc2Cl)sc1C(=O)CC(=O)C(N)=O | 48.6%
25 | CC1(COC(=O)C2(C)CO2)CO1 (stereo not given) | -78.2%
26 | CC1(C)[C@@H]2C[C@H]1C(Cc1cccc(C[C@H]3c4cc(-c5ccccn5)ncc4[C@H]4C[C@@H]3C4(C)C)c1)c1cc(-c3ccccn3)ncc12 (stereo not given in full) | -8.65%
27 | C/C(=N\O)c1ccc2[nH]c(C)cc(=O)c2c1 | 12.7%
28 | O=C(O)c1ccccc1CC(C(=O)O)C(=O)O | 6.15%
29 | COc1ccc2c(c1)c(CO)c(CO)c[n+]2[O-] | 6.15%
30 | CC(C)CCCC(C)C1CCC2C3CCC4Cc5c(c6ccccc6n5C)CC4(C)C3CCC12C (stereo not given) | 21.9%
31 | C=CCc1cc(C(Cc2ccccc2)NC(C)C)cc(OCc2ccccc2)c1OCc1ccccc1 (stereo not given) | 50.9%
32 | CN(C)CCSC(CO)c1ccccc1 (stereo not given) | -6.5%
33 | CCc1nc2c([nH]1)c(=O)n(C)c(=O)n2C | 20.4%
34 | O=C1CCC(C(=O)O)N1 (stereo not given) | -7.8%
35 | CC(=O)NNC(=S)/N=C\c1c(O)[nH]c(=O)[nH]c1=O | -9.85%
36 | O=c1c2cc([N+](=O)[O-])ccc2n2n1CCCC2 | -10.4%
37 | CCOC(=O)CNC(=O)C(Cc1ccccc1)NC(=O)CNC(=O)OCc1ccccc1 (stereo not given) | 20.8%
38 | Cc1ccc(C)c2c1C(=O)c1ccccc1C2(O)C#Cc1ccccc1 (stereo not given) | 23.2%
39 | O=C1NC2(c3ccccc3)CCCCC2O1 (stereo not given) | -6.6%
40 | CC1OC1P(=O)(O)O (stereo not given) | -6.55%
